# Experimental data: PubChem BioAssay (NCATS)
# “And” between values parts separate entries of the source, which are not always exact repeats. Equal entries are not always repeated. Records with an inconclusive call do not appear. A call without a number means that no potency is given here. A structure can be active in one record and inactive in another. Unmarked numbers belong to inactive results. The source made the active and inactive calls. Calls follow the shape of the dose curve; as a rule, active = well fitted inhibition curve with a large enough effect; inconclusive = small, poorly fitted or top-dose-only effect; inactive = flat fitted curve, though single readings scatter.
# Columns and labels:
# CRL-7250 = normal cell line; assay: Cytotoxic Profiling of Annotated Libraries Using Quantitative High-Throughput Screening (AID 1296008); conditions: Five cell lines viability, CellTiter-Glo ATP luminescence, 48-72 h; max response: stronger effect = lower value; also: potency is read from the fitted curve at half-maximal effect
# Outline: (§1)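 Cells exposed to compounds for 48 or 72 hr at 37 degrees Celsius. Viability read as ATP-coupled luminescence with CellTiter-Glo after 10 min at room temperature.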
# HEK293 = assay: as above; conditions: Five cell lines viability, CellTiter-Glo ATP luminescence, 48-72 h; max response: stronger effect = lower value
# Outline: as §1
# HaCat [1] = assay: as above; conditions: Five cell lines viability, CellTiter-Glo ATP luminescence, 48-72 h; max response: stronger effect = lower value
# Outline: as §1
# KB-3-1 = assay: as above; conditions: Five cell lines viability, CellTiter-Glo ATP luminescence, 48-72 h; max response: stronger effect = lower value
# Outline: as §1
# NIH3T3 = assay: as above; conditions: Five cell lines viability, CellTiter-Glo ATP luminescence, 48-72 h; max response: stronger effect = lower value
# Outline: as §1
# HACAT [2] = assay: qHTS assay to identify novel small-molecules to repurpose for Merkel cell carcinoma treatment (AID 1296009); conditions: MCC and control cell lines, CellTiter-Glo viability, 72 h; at 44.8 µM (top of the series) unless noted
# Outline: (§2)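 Dose-response viability screen; 72 hr exposure at 37 degree celsius; CellTiter-Glo added, 10 min room temperature, luminescence read; RLUs scaled between no-cell and DMSO wells.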
# HEK293T = assay: as above; conditions: MCC and control cell lines, CellTiter-Glo viability, 72 h; at 44.8 µM (top of the series) unless noted
# Outline: as §2
# JCK = assay: qHTS profiling for inhibitors of Plasmodium falciparum proliferation (AID 504749); also: potency is read from the fitted curve at half-maximal effect; conditions: P. falciparum in erythrocytes, SYBR Green DNA, 72 h; series mostly up to 28.7 µM
# Outline: (§3)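 Each compound contacts P. falciparum-infected red blood cells for 72 h at 37 C; lysis buffer (Tris, EDTA, saponin, Triton X, SYBR Green I) is added and fluorescence measured next morning; values normalized to controls.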
# N140 = assay: as above; conditions: P. falciparum in erythrocytes, SYBR Green DNA, 72 h; series mostly up to 28.7 µM
# Outline: as §3
# PAD = assay: as above; conditions: P. falciparum in erythrocytes, SYBR Green DNA, 72 h; series mostly up to 28.7 µM
# Outline: as §3
# PC15 = assay: as above; conditions: P. falciparum in erythrocytes, SYBR Green DNA, 72 h; series mostly up to 28.7 µM
# Outline: as §3
# PC26 = assay: as above; conditions: P. falciparum in erythrocytes, SYBR Green DNA, 72 h; series mostly up to 28.7 µM
# Outline: as §3
# PC49 = assay: as above; conditions: P. falciparum in erythrocytes, SYBR Green DNA, 72 h; series mostly up to 28.7 µM
# Outline: as §3
# SC27B = assay: as above; conditions: P. falciparum in erythrocytes, SYBR Green DNA, 72 h; series mostly up to 28.7 µM
# Outline: as §3
# TAB109 = assay: as above; conditions: P. falciparum in erythrocytes, SYBR Green DNA, 72 h; series mostly up to 28.7 µM
# Outline: as §3
# TAB113 = assay: as above; conditions: P. falciparum in erythrocytes, SYBR Green DNA, 72 h; series mostly up to 28.7 µM
# Outline: as §3
# W2 = assay: as above; conditions: P. falciparum in erythrocytes, SYBR Green DNA, 72 h; series mostly up to 28.7 µM
# Outline: as §3
# P93_24 = assay: as above; conditions: P. falciparum in erythrocytes, SYBR Green DNA, 72 h; series mostly up to 28.7 µM
# Outline: as §3
# P94_40 = assay: as above; conditions: P. falciparum in erythrocytes, SYBR Green DNA, 72 h; series mostly up to 28.7 µM
# Outline: as §3
# TAB165 = assay: as above; conditions: P. falciparum in erythrocytes, SYBR Green DNA, 72 h; series mostly up to 28.7 µM
# Outline: as §3
# Also: nearly all actives have a fitted effect of over 60% in size.
structure (smiles),measurement,setting,value
C[C@@H]1CN(c2c(F)c(N)c3c(=O)c(C(=O)O)cn(C4CC4)c3c2F)C[C@H](C)N1,max response,CRL-7250,-4.39%
same,outcome,CRL-7250,inactive
same,outcome,HEK293,inactive
same,max response,HaCat [1],-0.171%
same,outcome,HaCat [1],inactive
same,max response,KB-3-1,8.25% and 3.23%
same,max response,NIH3T3,0.0179% and 2.17%
same,outcome,HACAT [2],inactive [at 17.4 µM]
same,outcome,HEK293T,inactive [at 17.4 µM]
CN(Cc1cc(Br)cc(Br)c1N)C1CCCCC1,Potency,JCK,inactive
same,Potency,N140,inactive
same,Potency,PAD,inactive
same,Potency,PC15,inactive
same,Potency,PC26,inactive
same,Potency,PC49,inactive
same,Potency,SC27B,inactive
same,Potency,TAB109,inactive
same,Potency,TAB113,inactive
same,Potency,W2,4.26 µM (active)
same,max response,CRL-7250,1.14%
same,outcome,CRL-7250,inactive
same,outcome,HEK293,inactive
same,max response,HaCat [1],3.33%
same,outcome,HaCat [1],inactive
same,max response,KB-3-1,2.85% and 5.96%
same,max response,NIH3T3,1.21%
same,outcome,NIH3T3,inactive
same,outcome,HACAT [2],inactive
same,outcome,HEK293T,inactive
Nc1nc(F)nc2c1ncn2[C@@H]1O[C@H](CO)[C@@H](O)[C@@H]1O,Potency,CRL-7250,0.332 µM (active)
same,max response,CRL-7250,-19.1%
same,Potency,HEK293,0.662 µM (active)
same,max response,HEK293,-7.93%
same,max response,HaCat [1],-5.85%
same,Potency,KB-3-1,820 nM (active) and 1.3 µM (active) and 1.18 µM (active)
same,outcome,KB-3-1,inactive
CC(=O)[C@H]1CC[C@H]2[C@@H]3CC=C4C[C@@H](O)CC[C@]4(C)[C@H]3CC[C@]12C,max response,CRL-7250,3.91%
same,outcome,CRL-7250,inactive
same,max response,HEK293,-4.16% and 0.472%
same,max response,HaCat [1],2.2%
same,outcome,HaCat [1],inactive
same,max response,KB-3-1,-0.265% and 8.01%
same,max response,NIH3T3,0.775%
same,outcome,NIH3T3,inactive
same,outcome,HACAT [2],inactive
CNS(=O)(=O)CCc1ccc2[nH]cc(C3CCN(C)CC3)c2c1,max response,CRL-7250,-7.4% and 0.211%
same,outcome,CRL-7250,inactive
same,max response,HEK293,-3.79% and -10.1%
same,outcome,HEK293,inactive
same,max response,HaCat [1],0.93%
same,outcome,HaCat [1],inactive
same,max response,KB-3-1,-19.4% and 0.237%
same,outcome,KB-3-1,inactive
same,max response,NIH3T3,0.12%
same,outcome,NIH3T3,inactive
same,outcome,HACAT [2],inactive
same,outcome,HEK293T,inactive
CCC(=O)O[C@]1(C(=O)CCl)[C@@H](C)C[C@H]2[C@@H]3CCC4=CC(=O)C=C[C@]4(C)[C@@]3(F)[C@@H](O)C[C@@]21C,max response,CRL-7250,-12.4%
same,outcome,CRL-7250,inactive
same,max response,HEK293,-0.886%
same,max response,HaCat [1],-4.36% and -8.18%
same,max response,KB-3-1,-5.78% and 1.04%
same,max response,NIH3T3,-2.25%
same,outcome,NIH3T3,inactive
O=c1cc(O)c(Cl)c[nH]1,Potency,JCK,inactive
same,Potency,N140,inactive
same,Potency,P93_24,inactive
same,Potency,P94_40,inactive
same,Potency,PAD,inactive
same,Potency,PC15,inactive
same,Potency,PC26,inactive
same,Potency,PC49,inactive
same,Potency,SC27B,inactive
same,Potency,TAB109,inactive
same,Potency,TAB113,inactive
same,Potency,TAB165,inactive
same,Potency,W2,inactive
same,max response,CRL-7250,-3.23%
same,outcome,CRL-7250,inactive
same,max response,HaCat [1],-15.6%
same,outcome,HaCat [1],inactive
same,max response,KB-3-1,2.19%
same,max response,NIH3T3,2.08%
same,outcome,NIH3T3,inactive
same,outcome,HACAT [2],inactive
C[C@@H](CN1CC(=O)NC(=O)C1)N1CC(=O)NC(=O)C1,Potency,CRL-7250,0.148 µM (active)
same,max response,CRL-7250,0.572%
same,Potency,HEK293,0.235 µM (active)
same,Potency,HaCat [1],23.5 µM (active)
same,max response,HaCat [1],-7.01%
same,max response,KB-3-1,7.8%
same,Potency,NIH3T3,0.187 µM (active)
Cn1nnc2c(C(N)=O)ncn2c1=O,Potency,JCK,inactive
same,Potency,N140,inactive
same,Potency,P93_24,inactive
same,Potency,P94_40,inactive
same,Potency,PAD,inactive
same,Potency,PC15,inactive
same,Potency,PC26,inactive
same,Potency,PC49,inactive
same,Potency,SC27B,inactive
same,Potency,TAB109,inactive
same,Potency,TAB113,inactive
same,Potency,TAB165,inactive
same,Potency,W2,inactive
same,max response,CRL-7250,3.05%
same,outcome,CRL-7250,inactive
same,max response,HEK293,1.76% and -7.24%
same,max response,HaCat [1],0.848%
same,outcome,HaCat [1],inactive
same,max response,KB-3-1,3.98% and 7.43%
same,max response,NIH3T3,-16.1%
same,outcome,NIH3T3,inactive
same,outcome,HACAT [2],inactive
CNCC[C@H](Oc1cccc2ccccc12)c1cccs1,Potency,N140,8.91 µM (active)
same,Potency,P93_24,3.16 µM (active)
same,Potency,P94_40,10 µM (active)
same,Potency,PAD,11.2 µM (active)
same,Potency,PC15,5.01 µM (active)
same,Potency,PC26,8.49 µM (active)
same,Potency,PC49,4.47 µM (active)
same,Potency,TAB109,7.08 µM (active)
same,Potency,TAB113,8.91 µM (active)
same,Potency,TAB165,12.6 µM (active)
same,Potency,W2,1.9 µM (active)
same,max response,CRL-7250,-21.6%
same,outcome,CRL-7250,inactive
same,Potency,HEK293,21.1 µM (active)
same,outcome,HaCat [1],inactive
same,max response,KB-3-1,-19.6% and -13.2%
same,outcome,HACAT [2],inactive
O=C(O)CCn1c2c(c3ccccc31)C[C@H](NS(=O)(=O)c1ccc(F)cc1)CC2,max response,CRL-7250,-4.51%
same,outcome,CRL-7250,inactive
same,max response,HEK293,3.39% and -17.8%
same,outcome,HEK293,inactive
same,max response,HaCat [1],4.42% and 4.82%
same,outcome,HaCat [1],inactive
same,max response,KB-3-1,0.769% and -7.72%
same,outcome,KB-3-1,inactive
same,max response,NIH3T3,-9.59% and 4.36%
same,outcome,NIH3T3,inactive
same,outcome,HACAT [2],inactive
same,outcome,HEK293T,inactive
CNS(=O)(=O)Cc1ccc2[nH]cc(CCN(C)C)c2c1,Potency,JCK,inactive
same,Potency,N140,inactive
same,Potency,P93_24,inactive
same,Potency,P94_40,inactive
same,Potency,PAD,inactive
same,Potency,PC15,inactive
same,Potency,PC26,inactive
same,Potency,PC49,inactive
same,Potency,SC27B,inactive
same,Potency,TAB109,inactive
same,Potency,TAB113,inactive
same,Potency,TAB165,inactive
same,max response,CRL-7250,-6.22%
same,outcome,CRL-7250,inactive
same,max response,HEK293,2.84%
same,outcome,HEK293,inactive
same,outcome,HaCat [1],inactive
same,max response,KB-3-1,-7.88% and 1.69%
same,max response,NIH3T3,-1.5%
same,outcome,NIH3T3,inactive
same,outcome,HACAT [2],inactive
same,outcome,HEK293T,inactive
